# The sample as a whole holds a higher share of hits than the screen did.
# KDM5B inh: Primary screen for KDM5B Histone Demethylases FDH-coupled qHTS; Lysine-specific demethylase 5B (Homo sapiens), Q9UGL1; hit rate 2.6% among 220,000; KDM5B demethylase, FDH-coupled NADH fluorescence (FDH is formaldehyde dehydrogenase); Potency, µM (top dose mostly 57.7 µM), most hits filed as inhibitors; active = well fitted inhibition curve with a large enough effect; note: 0% is about no effect; nearly all actives have a fitted effect of over 70% in size
# Target sequence (Q9UGL1 whole entry, looked up): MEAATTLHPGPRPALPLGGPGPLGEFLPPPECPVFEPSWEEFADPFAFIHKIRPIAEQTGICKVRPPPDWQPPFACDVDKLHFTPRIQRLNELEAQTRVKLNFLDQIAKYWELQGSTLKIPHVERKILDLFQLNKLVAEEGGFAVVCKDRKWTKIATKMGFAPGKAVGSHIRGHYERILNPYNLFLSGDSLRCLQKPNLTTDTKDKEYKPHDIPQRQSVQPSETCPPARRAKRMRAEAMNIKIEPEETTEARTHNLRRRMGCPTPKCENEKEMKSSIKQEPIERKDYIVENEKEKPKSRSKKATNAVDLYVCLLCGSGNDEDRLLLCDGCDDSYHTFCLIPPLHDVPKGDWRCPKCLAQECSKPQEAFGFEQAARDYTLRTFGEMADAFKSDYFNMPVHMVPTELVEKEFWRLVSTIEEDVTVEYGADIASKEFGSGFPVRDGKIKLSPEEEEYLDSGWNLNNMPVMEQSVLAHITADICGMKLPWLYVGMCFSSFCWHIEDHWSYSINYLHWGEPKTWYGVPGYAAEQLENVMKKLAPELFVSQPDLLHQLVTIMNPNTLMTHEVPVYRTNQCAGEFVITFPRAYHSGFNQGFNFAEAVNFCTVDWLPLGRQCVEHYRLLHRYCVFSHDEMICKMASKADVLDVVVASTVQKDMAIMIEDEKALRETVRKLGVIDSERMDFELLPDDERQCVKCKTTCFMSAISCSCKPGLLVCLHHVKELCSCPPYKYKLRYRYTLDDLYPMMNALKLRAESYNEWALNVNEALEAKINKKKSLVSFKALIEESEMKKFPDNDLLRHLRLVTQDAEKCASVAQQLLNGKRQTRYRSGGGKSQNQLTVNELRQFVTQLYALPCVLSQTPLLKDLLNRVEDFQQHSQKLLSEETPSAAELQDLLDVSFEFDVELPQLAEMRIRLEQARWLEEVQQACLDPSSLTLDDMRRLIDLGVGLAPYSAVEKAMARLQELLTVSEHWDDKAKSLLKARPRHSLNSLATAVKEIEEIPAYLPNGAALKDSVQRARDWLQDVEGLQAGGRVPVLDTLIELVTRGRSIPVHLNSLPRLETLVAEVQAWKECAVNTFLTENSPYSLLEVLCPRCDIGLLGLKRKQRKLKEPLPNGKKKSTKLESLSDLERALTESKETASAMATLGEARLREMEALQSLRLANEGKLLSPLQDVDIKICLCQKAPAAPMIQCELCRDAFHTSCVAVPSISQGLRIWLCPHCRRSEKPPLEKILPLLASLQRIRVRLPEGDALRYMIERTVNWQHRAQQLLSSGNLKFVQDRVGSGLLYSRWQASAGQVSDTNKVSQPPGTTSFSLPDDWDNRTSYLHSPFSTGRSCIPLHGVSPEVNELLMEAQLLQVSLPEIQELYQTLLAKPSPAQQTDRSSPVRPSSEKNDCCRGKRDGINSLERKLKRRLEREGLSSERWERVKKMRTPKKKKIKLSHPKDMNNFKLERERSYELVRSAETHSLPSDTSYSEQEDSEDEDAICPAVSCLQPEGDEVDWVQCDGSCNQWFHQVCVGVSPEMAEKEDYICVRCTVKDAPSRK
#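 Measured: NADH fluorescence change, 30 min, RT. System: KDM5BΔAP 200 nM final, H3K4me3 peptide, α-KG, Fe(II), ascorbate, NAD⁺ plus FDH, pH 7.5 HEPES. Compounds: titrated, 10 min pre-incubation with enzyme.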
# An asterisk follows results filed as active; i = inactive; ! = a repeat was not active. Potency is the fitted concentration of half-maximal effect.
SMILES,KDM5B inh
Oc1c(C=Nc2ccc(Cl)c(C(F)(F)F)c2)ccc2ccccc12,i
O=C(Cc1ccccn1)NC1CCN(c2nc3ncccc3o2)CC1,25µM*!
CCS[C@H]1CCN2C(=O)c3cc(-c4cc(Cl)ccc4OC)ccc3NC(=O)[C@H]12,i
COCC1CCN(c2ccc(-c3nc(CCCc4ccccc4)no3)cn2)C1 (stereo unspecified),35µM*
O=C(NC[C@H]1O[C@H](Cc2cc(CN3CCN(c4ccccc4)CC3)on2)CC[C@@H]1O)c1ccccc1,i
CCCCN(CCCC)CCNC(=O)C1=C(C)C(=O)OC12CCN(C(C)=O)CC2,i
CCOC(=O)CNC(=O)c1ccccc1OCC,i
CCCNC(N)=S,i
COc1ccccc1C(=O)Oc1ccc(F)cc1C(=O)/C=C/c1ccc(C)cc1,i
O=C(O)Cn1ccc2cc(OCCc3cccc(-c4ccc(Cl)cc4)c3)cnc21,35µM*
O=C(NCc1ccc(Cl)cc1)c1noc(-c2ccc(F)cc2)n1,i
CCC(=O)Nc1ccc(-c2c(-c3cc(OC)cc(OC)c3)nn(-c3ccc(C)cc3)c2OC(C)=O)cc1,28µM*
Cc1ccc(S(=O)(=O)C(CC(=O)c2ccccc2)c2ccc(Cl)cc2)cc1 (stereo unspecified),i
CCSc1ncc(-c2c(-c3ccccc3)ncn2CC[C@@H](C)CO)cn1,14µM*
COc1cc(/C=C(/NC(=O)c2ccccc2)C(=O)O)ccc1OCc1ccccc1,i
CC1(C(=O)N2CCC(c3ccccc3)CC2)CCOCC1,i
Cc1ccc(CC(=O)N2CCCC(c3noc(COc4ccccc4)n3)C2)cc1 (stereo unspecified),i
O=C(Cn1nc(-c2cccs2)ccc1=O)NC1CCCc2c1[nH]c1c(Cl)cccc21 (stereo unspecified),i
Cc1ccc(S(=O)(=O)c2nnn3c2nc(NCc2cccs2)c2sccc23)cc1C,i
COc1ccc(NC(=O)NCc2c(C)nn(C)c2C)c(OC)c1,i
CC(C)NC(=O)c1ccn[nH]1,i
Cc1ccc(C(=O)N(C)Cc2ccc(-c3ccccc3)cc2)cc1,i
O=C(O)c1ccc(CNCCCN2CCOCC2)cc1,i
Cc1ccc(-c2nc(CN3CCN(C(=O)C4CCCO4)CC3)co2)c(C)c1 (stereo unspecified),i
Cc1ccc(-c2cc(C(=O)O)c3cccc(C)c3n2)cc1C,i
SMILES,KDM5B inh
CO[C@H]1[C@H](NC(=O)c2ccc(F)cc2)c2ccccc2C12CCNCC2,i
CNC(=O)C1CCN(C(=O)c2ccc(-c3ncc4cnc(-c5ccccc5)cn34)cc2)CC1,22µM*
N#CC(Cc1cccnc1)C(=O)Nc1cccc(Cl)c1 (stereo unspecified),i
O=C(Nc1ccc(-c2ccccc2)cc1)c1ccccc1C(F)(F)F,i
OC[C@@H](O)CNc1nccc(C2(c3ccccc3Cl)CCNCC2)n1,i
Cc1c(-c2ccccc2F)[nH]c2ccc(CNC(=O)C3C=CCN3)cc12 (stereo unspecified),28µM*
CN(C)CCCNCCC#N,i
NS(=O)(=O)c1ccc(N/N=C/c2c(F)cccc2Cl)c([N+](=O)[O-])c1,i
O=C(NC1CCCCC1)N[C@H]1CCN2C(=O)c3cc(-c4ccccc4)ccc3NC(=O)[C@H]12,i
N#Cc1ccc(N2CCN(C(=O)CCn3cncn3)CC2=O)cc1,i
O=C(N[C@H](c1ccccn1)C1CC(O)C1)c1cc(=O)n(-c2ccccc2)[nH]1 (stereo partly specified),i
COc1ccccc1NC(=O)N1CCc2cc(OC)c(OC)cc2C1CNC(=O)c1ccco1 (stereo unspecified),i
CC(CC#N)N1CCN(C(=O)c2cc3ccccc3[nH]2)CC1 (stereo unspecified),i
COc1ccc(OC)c(-c2cnc3[nH]cc(CC(=O)NCc4cccnc4)c3c2)c1,i
COCCc1noc(-c2nc(-c3ccc(OC)c(OC)c3)no2)n1,i
CCc1ccc(-c2csc(NC(=O)c3nn(C)c(=O)c4ccccc34)n2)cc1,i
COc1ccc(F)cc1C(=O)/C=C/c1ccc(C(=O)O)cc1,i
Cn1ccc(C(=O)N[C@@H]2COCC[C@@H]2OCc2cscn2)cc1=O,28µM*
COc1ccc(OC)c(C2CC(=O)N(c3sc4c(c3C#N)CCCCC4)C3=C2C(=O)CCC3)c1 (stereo unspecified),i
Cc1ccc(S(=O)(=O)NCCO)cc1C(=O)O,i
COc1ccc(C2(C(=O)N3CCN(c4ccccn4)CC3)CCOCC2)cc1,79µM*
Cc1ccc(C(=O)COC(=O)COc2ccc(Cl)c(C)c2)c(C)c1,i
CNc1ccc(-c2noc([C@@H]3CCCN3Cc3cccnc3)n2)cn1,i
Cc1ccc(F)cc1NC(=O)Cc1c[nH]c2ccccc12,i
O=C(Nc1ccc(F)cc1)C1CCCN1c1nc2ncccc2o1 (stereo unspecified),i
SMILES,KDM5B inh
CC(C)c1cc(=O)oc2cc(OS(=O)(=O)c3ccc(F)cc3)ccc12,i
Cc1cccc2nnc(N3CCCN(C(=O)c4ccccc4Cl)CC3)n12,22µM*
Cc1nnc(-c2cc(-c3cccc(F)c3)ccn2)n1C1CCCCC1,i
COc1cncc(Nc2cnc3ccc(-c4ccccc4OC)nn23)c1,i
COc1ccc(C(=O)Oc2cccc(OC(=O)c3ccc(OC)cc3)c2)cc1,i
COc1cccc(-c2nc3cc(SC)ccc3cc2CN(C)Cc2ccno2)c1,28µM*
CN1CCCC1CNC(=O)c1cc2ccccc2s1 (stereo unspecified),i
NC(=O)c1ccc(C(=O)NC2CCCc3ccccc32)cc1 (stereo unspecified),i
Cc1cc(C(=O)NCC(C)C)c2c(C3CCCNC3)noc2n1 (stereo unspecified),i
CCCc1noc(-c2ccn3c(CNC(=O)c4ccc(C)c(F)c4)nnc3c2)n1,28µM*
CC(=O)c1sc(Cc2cccc(Cl)c2)nc1C,i
Cc1cccc(Cn2c(NCCc3ccccc3)nc3c2c(=O)n(C)c(=O)n3C)c1,i
CC(C)CNc1ccc2nnc(-c3ccc(F)cn3)n2n1,32µM*
O=C1COc2ccc(-c3ccc4c(c3)OCO4)nc2CN1Cc1ccc(C(F)(F)F)cc1,32µM*
COc1ccc(NC(=O)c2ccc(Cn3cc(Cl)cn3)cc2)cc1OC,i
CC(CCc1ccco1)NC(=O)CCc1nnc2ccc(N3CCOCC3)nn12 (stereo unspecified),i
Cn1cnc2c1c(=O)n(CCCn1nnc(-c3ccc(F)cc3)n1)c(=O)n2C,i
S=c1nc(-c2ccccc2)[nH]c2ccc(Br)cc12,i
O=C(c1ccc(F)cc1Cl)N1CCN(c2cc(-c3ccc(F)cc3)[nH]n2)CC1,i
Cc1nc2ccc(Cl)cc2cc1C(=O)N(C)CCOc1ccc(F)cc1,i
COc1cccc(CC(=O)N[C@@H](Cc2ccccc2)C(=O)N2CCCOCCNC(=O)CC2)c1,i
Cc1nc(N2CCS(=O)CC2)c2c(-c3ccccc3)csc2n1,i
CC(C)c1noc(-c2cn(C3CCN(C(=O)c4ccc(F)cc4Cl)CC3)nn2)n1,i
CCN(CC(=O)NC(C)C)C(=O)c1cc(C(C)C)nc2ccccc12,i
COCCN(CCOC)C(=O)c1cc(Cl)ccc1F,i
CCc1ccc(NC(=O)c2cc(=O)c3cc(C)cc(C)c3o2)cc1,i
O=C(O)c1ccc(-c2ncc3cnc(-c4cccc(F)c4)cn23)cc1,35µM*
CCCn1nc(C(=O)Nc2ccn(C)n2)c2ccccc2c1=O,i

# High-throughput results as filed in PubChem BioAssay.
